Compound activity as filed in PubChem.
HPGD block = qHTS Assay for Inhibitors of HPGD (15-Hydroxyprostaglandin Dehydrogenase). 15-hydroxyprostaglandin dehydrogenase [NAD(+)] (Homo sapiens), P15428. purified HPGD, NADH fluorescence kinetic, PGE2 substrate. Potency, µM, inactives show at the highest dose activity change, negative = inhibition, usual class: inhibitors. 150,000 compounds, 4.3% hits. AID 894, 2007; active means well fitted inhibition curve with a large enough effect, not every such curve was filed as active; inconclusive means small, poorly fitted or top-dose-only effect, or another doubt; inactive means no such curve, though single readings can be large or run the other way; further: potency means the concentration at half of the fitted maximal effect; on the % scale 0 is the no-effect control and ±100 the full control effect
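NADH formation kinetics: reaction with 30 uM PGE2 and 1 mM NAD+ (final), 20 nM enzyme, Tris-HCl pH 8 with Tween 20, after 15 min compound preincubation at room temperature. Fluorescence change, last versus first of five reads.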
HTT ATP protect = qHTS Multiplex Assay to Identify Dual Action Probes in a Cell Model of Huntington: Cytoprotection (ATP). PC12 HTT-Q103 induced, cytoprotection, ATP luminescence, 40 h. Potency, µM (top dose mostly 56.4 µM), without a hit: cytoprotection (ATP increase), actives largely listed as activators. 230,000 compounds, 0.14% hits; further: potency means the concentration at half of the fitted maximal effect; % of control where 0% means no effect; nearly all actives have a fitted effect of over 45% in size
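Stable PC12 Q103-GFP cells in serum-supplemented, phenol red-free DMEM; induction by tebufenozide at 100 nM final; compound dose series; cell viability quantified luminescently from ATP.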
ALDH1A1 inh = qHTS Assay for Inhibitors of Aldehyde Dehydrogenase 1 (ALDH1A1); Purified ALDH1A1, NADH fluorescence, propionaldehyde substrate; AID 1030, 2008; Potency, µM (top dose mostly 75.3 µM), for the others: at the highest dose activity, negative = inhibition, actives largely listed as inhibitors; 220,000 compounds, 7.3% hits; active means well fitted inhibition curve with a large enough effect, not every such curve was filed as active; inconclusive means small, poorly fitted or top-dose-only effect, or another doubt; inactive means no such curve, though single readings can be large or run the other way;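 further: potency means the concentration at half of the fitted maximal effect; plate controls were no enzyme wells and a reference inhibitor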
Target sequence (P00352 whole entry, looked up): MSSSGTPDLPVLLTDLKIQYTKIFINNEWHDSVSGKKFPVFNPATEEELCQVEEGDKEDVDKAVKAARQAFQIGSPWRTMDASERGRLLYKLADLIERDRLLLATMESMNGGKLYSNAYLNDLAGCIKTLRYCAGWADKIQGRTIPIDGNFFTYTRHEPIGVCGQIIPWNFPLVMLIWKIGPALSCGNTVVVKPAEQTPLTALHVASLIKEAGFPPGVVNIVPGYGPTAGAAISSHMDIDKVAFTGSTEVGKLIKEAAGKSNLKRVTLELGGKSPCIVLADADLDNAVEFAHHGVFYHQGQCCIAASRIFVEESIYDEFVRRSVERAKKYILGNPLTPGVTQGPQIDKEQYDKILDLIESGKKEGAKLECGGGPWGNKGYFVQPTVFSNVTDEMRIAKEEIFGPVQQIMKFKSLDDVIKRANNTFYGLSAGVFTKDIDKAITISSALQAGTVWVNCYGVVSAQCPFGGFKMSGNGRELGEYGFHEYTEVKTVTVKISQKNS
IMPase Li inh = qHTS Assay for Identifying the Cell-Membrane Permeable IMPase Inhibitors: Potentiation with Lithium | CHO-M1 cells, IP1 TR-FRET (IP-One), carbachol + lithium | 210,000 compounds, 0.35% hits | Potency, µM (top dose mostly 59.4 µM), for inactives: at the top dose activity, negative = IMPase inhibition, most hits filed as inhibitors | AID 1457, 2008;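 further: IP1 builds up when IMPase is blocked and the TR-FRET signal falls; potency means the concentration at half of the fitted maximal effect; plate controls were basal vehicle for no effect and high inhibitor control for full effect; nearly all actives have a fitted effect of over 50% in size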
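Lithium-sensitised IP1 accumulation assay; M1-expressing CHO cells treated 30 min at 37C with compound. Competitive antibody detection by time-resolved FRET followed a 10 min room-temperature lysis step.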
HTT aggregate = qHTS Multiplex Assay to Identify Dual Action Probes in a Cell Model of Huntington: Aggregate Formation (GFP). Potency, µM (highest dose often 46.1 µM), inactives show at the top dose activity change, negative = inhibition, usual class: inhibitors. AID 1688, 2009. PC12 HttQ103-GFP aggregates, Acumen cytometry, 40 h. 220,000 compounds, 1.1% hits; further: potency means the concentration at half of the fitted maximal effect; on the % scale 0 is the no-effect control and ±100 the full control effect; nearly all actives have a fitted effect of over 60% in size
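Steps: seed 1500 PC12 HTTQ103-GFP cells/well; add tebufenozide, 100 nM final; add compound titration; add ATPLite reagent; quantify GFP aggregates by laser scanning cytometry.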
IMPase cell inh = qHTS Assay for Identifying the Cell-Membrane Permeable IMPase Inhibitors. CHO-M1 cells, IP1 accumulation, HTRF TR-FRET ratio. inhibition (IP1 accumulation), % at 46.1 µM. 120,000 tested, under 10 active. AID 901, 2007; active means well fitted curve in the direction sought with a large enough effect in the signal ratio, not every such curve was filed as active; inconclusive means small, poorly fitted or top-dose-only effect, or a change in a side signal; inactive means no such curve, though single readings can be large or run the other way; the % refers to the signal ratio;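 further: cells stimulated with carbachol in lithium chloride buffer; plate controls were DMSO basal wells for no effect and reference inhibitor wells for full effect; higher means more IMPase inhibition seen as more IP1 and lower FRET ratio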
Target sequence (P97697 whole entry, looked up): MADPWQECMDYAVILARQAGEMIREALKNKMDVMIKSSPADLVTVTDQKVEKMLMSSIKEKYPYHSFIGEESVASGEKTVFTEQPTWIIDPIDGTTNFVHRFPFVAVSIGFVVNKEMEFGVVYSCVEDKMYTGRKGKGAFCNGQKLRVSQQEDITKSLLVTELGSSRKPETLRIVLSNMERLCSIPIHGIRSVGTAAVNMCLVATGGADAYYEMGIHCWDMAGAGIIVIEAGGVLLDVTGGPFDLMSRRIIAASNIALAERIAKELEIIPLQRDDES
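In this qHTS, compounds (final up to 46 uM) act on CHO-M1 cells that are then activated through the M1 receptor with carbachol, in pH 7.4 buffer containing 50 mM LiCl, for 30 min. IP1 accumulation is quantified by the IP-One immunoassay.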
* = called active by the depositor; ? = inconclusive; / = not tested or not shown; ! = a repeat was not active; [ ] = remark or other dose. In the library only some 9.4% were active in any assay of this set; here they are far more common. Unless noted, the call rests on the fitted dose curve; in most records, active means well fitted curve in the direction sought with a large enough effect; inconclusive means small, poorly fitted or top-dose-only effect, or another doubt; inactive means no such curve, though single readings can be large; an effect the other way counts as inactive or inconclusive.

SMILES	HPGD block	HTT ATP protect	ALDH1A1 inh	IMPase Li inh	HTT aggregate	IMPase cell inh
O=CNn1cnc2c(oc3nc(-c4ccccc4)cc(-c4ccco4)c32)c1=O	/	/	?	-17%	23%	/
CCSc1nc2c(c(=O)[nH]c(=O)n2C)n1CC(O)COc1ccccc1C (stereo not drawn)	14µM*	-6%[10 µM]	28µM*	-12%[38.3 µM]	6%	1
CC(C)CCN(CCC(C)C)C(CO)(CO)CO	/	6%[10 µM]	28µM*	-2%	16%[9.22 µM]	/
COc1ccc(C2NC(=S)NC(C)=C2C(=O)Nc2ccccn2)cc1OC (stereo not drawn)	-3%	29%[10 µM]	5%	3%	24%	/
Cc1nn(Cc2cccc(C(=O)NC34CC5CC(CC(C5)C3)C4)c2)c(C)c1Br	-17%	13%[10 µM]	?	22%	20µM*	-2
Cc1ccc(OCC(=O)N2CCCCC2)c(Br)c1	16µM*	-1%	-1%	21%[38.3 µM]	-11%	-14
COC(=O)CC[C@@H](C)[C@H]1CC[C@H]2[C@H]3CC[C@H]4C[C@@H]5CC[C@@]4(C)C3(O5)[C@@H](Br)[C@@H](Br)[C@@]12C	/	-13%[10 µM]	/	/	/	/
c1ccc2sc(N3CCOCC3)nc2c1	-8%	-5%	15%	3%[38.3 µM]	-3%	11
Brc1c(CSc2nnc(-c3ccco3)o2)nc2ccccn12	7.9µM*	-28%	?	11%[38.3 µM]	-25%	8
COC(=O)C1=CN(c2cccc(C)c2)C=C(C(=O)OC)C1c1cc(OC)c(O)c([N+](=O)[O-])c1	16µM*	-55%	-1%	12%[38.3 µM]	2%	4
O=C(O)c1cccnc1SC1CC(=O)N(c2ccccc2)C1=O (stereo not drawn)	/	1%[10 µM]	/	/	-8%[9.22 µM]	/
CC(C)(CSc1ncccn1)NS(=O)(=O)c1ccccc1	/	0%	?	6%	-16%	/
COc1ccc(S(=O)(=O)N(CCc2ccccc2)CC(=O)Nc2cc(Cl)ccc2C)cc1	/	/	/	/	/	-6
COc1ccccc1/C=C/C=N/N1CCN(Cc2ccccc2)CC1	-12%	33%[10 µM]	?	0%	-10%	/
Cc1ccc(-c2nc3ccc(NS(=O)(=O)c4ccccc4)cc3[nH]2)o1	40%	-39%	8.9µM*	33%[38.3 µM]	-29%	6
COc1ccc(NC(=O)C2C3C=CC(C3)C2C(=O)NCc2ccco2)c(OC)c1 (stereo not drawn)	25µM*	-11%[1.9 µM]	?	15%	-1%	6
O=C(c1ccccc1C(=O)N1CCN(c2ccccc2)CC1)N1CCN(c2ccccc2)CC1	-2%	6%[10 µM]	?	-2%	-10%	5
O=C(/C=C/c1ccc2c(c1)OCO2)Nc1c(C(=O)O)[nH]c2ccccc12	16µM*	-37%[10 µM]	?	8%	14%	8
CN(C)/C=C1/Sc2ccccc2C1=O	-16%	8%	?	15%[38.3 µM]	2%	3
O=C1CCCN1CCCNC(=S)Nc1ccccc1Cl	/	0%[10 µM]	8%	6%	5%	/
CNC(=O)c1c(NC(=O)c2nc3ccccc3s2)sc2c1CCC2	28µM*	0%	?	5%[38.3 µM]	-28%	6
Cc1nc(NCCc2ccccc2F)c(C#N)c(C)c1[N+](=O)[O-]	-10%	14%[10 µM]	14µM*	26%[38.3 µM]	-6%	-4[1.84 µM]
CCNc1ncc2nc(-c3ccc(OC)cc3)c(=O)n(C[C@H]3CCCO3)c2n1	/	-41%	?	?	/	/
O=C1CC(Cc2ccccc2)C(=O)N1Cc1ccco1 (stereo not drawn)	-14%	-20%	2.8µM*	-12%[38.3 µM]	25%	2
O=C(CSc1ncccn1)NN=C1CCCCCCC1	-1%	-9%	4%	14%[38.3 µM]	8%	5
SMILES	HPGD block	HTT ATP protect	ALDH1A1 inh	IMPase Li inh	HTT aggregate	IMPase cell inh
COc1ccc(-n2cc(CN(C)C(C)c3ccncn3)c(-c3cccc(F)c3)n2)cc1 (stereo not drawn)	/	-39%	25µM*	16%	0%	/
CCOC(=O)Nc1nc(-c2ccccc2)c(C)s1	-20%	-14%[10 µM]	?	1%	/	/
S=c1[nH]nc(COc2ccc(Cl)cc2)n1C1CCCCC1	14µM*	-25%[10 µM]	?	4%	-5%	4
CC(=O)Nc1nonc1-c1nc2ccccc2n1CC1CC1	-21%	30%	?	8%[38.3 µM]	7.1µM*	1
N#C/C(=C/Nc1ccccc1)c1ccsc1	-29%	-8%	?	-9%[38.3 µM]	13µM*	4
O=C(O)C1OC(O)C(O)C(O)C1O (stereo not drawn)	2%	-1%[1.9 µM]	10%	10%	/	-8
Cc1ccc(SCC(=O)NCC(C)C)cc1	16µM*	4%	-1%	-2%[38.3 µM]	4%	-2
Cc1cc(NC(=O)Nc2cccc(Cl)c2)n(-c2ccccc2)n1	/	6%[10 µM]	/	/	-1%[9.22 µM]	/
Cc1ccc(NS(=O)(=O)c2cc(NC(=O)c3ccc4c(c3)NC(=O)CS4)ccc2Cl)c(C)c1	/	11%[10 µM]	10µM*	11%	?	/
Cn1cc(Cl)c(C(=O)Nc2nc3ccc([N+](=O)[O-])cc3s2)n1	/	-7%[10 µM]	9%	-2%	5%[9.22 µM]	/
CCOc1ccc(C(=O)CCN2CCCCCC2)cc1	-14%	-36%	0.063µM*	3%[38.3 µM]	?	9
Cc1ccc(S(=O)(=O)N2CCN(C(=O)CSc3ncc(C(F)(F)F)cc3Cl)CC2)cc1	-12%	-33%	2.8µM*	18%[38.3 µM]	?	5
CCn1c2ccc(/C(C)=N\O)cc2c2cc(/C(C)=N\O)ccc21	2.8µM*	7%	-2%	4%[38.3 µM]	?	?
COc1ccccc1NC(=O)CSc1nnnn1-c1ccc(C)cc1	-4%	36%[10 µM]	6%	-5%	-1%	?
CC1CCCCN1CCCOC(=O)c1ccccc1 (stereo not drawn)	/	13%	/	/	-3%	/
O=C(NC(=S)Nc1ccc(N2CCOCC2)c(Cl)c1)c1cccs1	/	-12%[10 µM]	-88%	2%	-6%[9.22 µM]	/
CC(C)C(OC(=O)c1nsc(Cl)c1Cl)C(=O)NCc1ccc2c(c1)OCO2 (stereo not drawn)	2.2µM*	8%	-5%	0%[38.3 µM]	5%	-1
CC(Sc1ncnc2ccccc12)C(=O)Nc1ccc2c(c1)OCCO2 (stereo not drawn)	-12%	?	?	9%	-10%	0
CC(Nc1oc(-c2ccccc2)nc1-c1ccc(C(F)(F)F)cc1)c1ccccc1 (stereo not drawn)	-10%	3%	6%	2%	/	/
COc1cccc2cc(C(=O)CC3(O)C(=O)N(Cc4ccccc4)c4ccccc43)c(=O)oc12 (stereo not drawn)	-1%	-9%	0.089µM*	1%[38.3 µM]	24%	-21
O=C(O)c1ccccc1SC1CC(=O)N(C2CCCCC2)C1=O (stereo not drawn)	-8%	-3%[10 µM]	0.63µM*	8%	0%	-5
